# Measured values taken from PubChem BioAssay.
# For some assays here: Potency and affinity values are given separately. Activity calls are given as the source filed them.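 The calls were made as follows, unless noted: active = membrane potential signal rise above negative control mean plus 3 SD in both duplicates, also active in the earlier TRPC4 screen; inactive = the rest.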
# Experiments:
# [1] = test system: TRPC4 beta (transient receptor potential cation channel C4), mouse; assay: activators of mouse TRPC4 channel, confirmation, cell-based, Fluo4 calcium, HEK293 TRPC4beta/mu-opioid, duplicates, 10 µM (AID 2426;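 active = fluorescence ratio normalized to control raised more than 50% in primary screen plus both repeat runs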); details: Fluo4 calcium fluorescence, at 10 µM; stronger effect = higher value
# [2] = test system: transient receptor potential cation channel C4 beta (TRPC4), mouse; assay: activators of mouse TRPC4 channel, confirmation, cell-based, second round, Fluo4, HEK293 TRPC4beta/mu-opioid, 1 µM (AID 2461;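 active = primary screen active and over 50% activation in each of two duplicate runs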); details: Fluo4 calcium fluorescence, at 1 µM; stronger effect = higher value
# [3] = test system: TRPC4 (transient receptor potential cation channel C4 beta), mouse; assay: positive allosteric modulators of mouse TRPC4, confirmation, cell-based, second round, Fluo-4, HEK293 TRPC4beta/mu-opioid, 1 µM (AID 2554;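 active = primary screen hit whose fluorescence ratio, in both repeats, exceeds the weak agonist control mean by 3 SD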); details: DAMGO EC20, Fluo-4 calcium flux, at 1 µM; stronger effect = higher value
# [4] = test system: TRPC4 beta (transient receptor potential cation channel C4), mouse; assay: positive allosteric modulators of mouse TRPC4, confirmation, cell-based, Fluo-4, HEK293 TRPC4beta/mu-opioid (AID 2555;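 active = primary screen hit whose calcium fluorescence ratio, in both repeats, exceeds the weak agonist control mean by 3 SD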); details: DAMGO EC20, Fluo-4 calcium flux, at 10 µM; stronger effect = higher value
# [5] = target: Short transient receptor potential channel 4 (Mus musculus) (UniProt Q9QUQ5); assay: inhibitors of mouse TRPC4 channel, confirmation, cell-based, Fluo4, HEK293 TRPC4beta/mu-opioid (AID 2636;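 active = calcium signal cut by more than 3 SD below the full-agonist control yet still positive, in both repeats and the earlier primary screen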); details: DAMGO, Fluo4 calcium flux, at 10 µM; stronger effect = higher value
# [6] = target: Short transient receptor potential channel 4 (Mus musculus) (UniProt Q9QUQ5); assay: inhibitors of mouse TRPC4 channel, confirmation, cell-based, second round, Fluo4, HEK293 TRPC4beta/mu-opioid, 1 µM (AID 2637;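 active = calcium signal ratio cut to more than 3 SD under the fully stimulated control mean yet still positive, in both repeats and the primary screen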); details: Fluo4 calcium flux, DAMGO, at 1 µM; stronger effect = higher value
# [7] = target: Short transient receptor potential channel 4 (Mus musculus) (UniProt Q9QUQ5); assay: mouse TRPC4 channel activators, dose response, cell-based, HEK293 TRPC4/mu-opioid, Fluo-4 calcium (AID 434937;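 active = primary screen activator hit with a dose response curve and TRPC4 channel activation at any tested dose; inactive = no activation, no dose response, or not a primary hit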)
# [8] = target: Short transient receptor potential channel 4 (Mus musculus) (UniProt Q9QUQ5); assay: TRPC4 positive allosteric modulators, dose response, cell-based, HEK293 TRPC4/mu-opioid, Fluo-4 calcium, EC20 DAMGO (AID 434941;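 active = earlier screen potentiator hit that boosts the TRPC4 ion channel at some dose, with a dose response; inactive = no potentiation, no dose response, or not a prior hit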;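 also: calcium entry triggered by an EC20 dose of DAMGO at the co-expressed mu-opioid receptor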)
# [9] = target: Short transient receptor potential channel 4 (Mus musculus) (UniProt Q9QUQ5); assay: mouse TRPC4 channel inhibitors, dose response, cell-based, HEK293 TRPC4/mu-opioid, Fluo-4 calcium (AID 434942;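 active = primary screen inhibitor hit that blocks the TRPC4 channel at some tested dose, yielding a dose curve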)
# [10] = target: Short transient receptor potential channel 6 (Mus musculus) (UniProt Q61143); assay: inhibition of mouse TRPC6 channel, confirmation, selectivity assay for TRPC4 inhibitor project, cell-based, HEK293, membrane potential dye, duplicate (AID 434948;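 active = active in primary screen and both duplicates, each dropping signal beyond three positive-control SD with fluorescence still positive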); details: HEK293 TRPC6, membrane potential dye fluorescence, at 10 µM, stimulated with maximal-effect acetylcholine; stronger effect = higher value
# [11] = target: Short transient receptor potential channel 6 (Mus musculus) (UniProt Q61143); assay: activation of mouse TRPC6 channel, confirmation, selectivity assay for TRPC4 activator project, cell-based, HEK293, membrane potential dye, duplicate (AID 434950); details: HEK293 TRPC6, membrane potential fluorescence, at 10 µM; stronger effect = higher value
# [12] = target: Short transient receptor potential channel 6 (Mus musculus) (UniProt Q61143); assay: TRPC6 potentiation by TRPC4 potentiator hits, confirmation, selectivity assay for TRPC4 potentiator project, HEK293 cells, membrane potential dye, duplicate (AID 434952;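 active = compound raising the membrane signal above positive-control mean plus 3 SD in both repeats, and a primary screen hit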); details: HEK293 TRPC6, membrane potential dye fluorescence, at 10 µM, maximal acetylcholine added after compound; stronger effect = higher value
# [13] = target: Short transient receptor potential channel 4 (Mus musculus) (UniProt Q9QUQ5); assay: calcium flux activators in TRPC4/5HT1a cells, counter-screen for TRPC4 activator project, cell-based, second counter screen, HEK293 TRPC4/5HT1a, Fluo-4 (AID 434977;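 active = calcium signal rise above buffer-control mean plus 5 SD in both duplicates, and also a hit in the primary screen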); details: Fluo-4 calcium flux, at 10 µM; stronger effect = higher value
# [14] = calcium flux inhibitors in TRPC4/5HT1a cells, confirmation, counter-screen for TRPC4 inhibitor project, cell-based, second counter screen, HEK293 TRPC4/5HT1a, Fluo-4 (AID 434978;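 active = primary screen active whose calcium signal fell more than 3 SD beyond the full-serotonin control mean in both duplicate plates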;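 as to outcome: serotonin given first at submaximal then at maximal dose after compound preincubation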); details: Fluo-4 calcium flux, at 10 µM, serotonin added to trigger calcium flux; stronger effect = higher value
# [15] = test system: TRPC4 (mouse), co-expressed with 5HT1a in HEK293; assay: calcium flux potentiators in TRPC4/5HT1a cells, confirmation, counter-screen for TRPC4 potentiator project, cell-based, second counter screen, HEK293 TRPC4/5HT1a, Fluo-4 (AID 434979;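 active = signal rise over 3 SD above mean of control wells given weak agonist, in both repeats and first screen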); details: Fluo-4 calcium flux, at 10 µM, serotonin added at its EC20 dose; stronger effect = higher value
# [16] = calcium flux activation in mu-opioid HEK293 cells, confirmation, counter-screen for TRPC4 activator project, cell-based, HEK293 mu-opioid receptor line (AID 449723;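 active = hit in primary screen, with calcium signal over 5 SD above buffer well mean in both duplicates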;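 also: counter screen cells carry the mu-opioid receptor alone and lack TRPC4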); details: Fluo-4 calcium fluorescence, at 10 µM; stronger effect = higher value
# [17] = calcium flux enhancement in mu-opioid HEK293 cells, confirmation, counter-screen for TRPC4 allosteric potentiator project, cell-based, HEK293 mu-opioid receptor line (AID 449724;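 active = calcium signal rise more than 3 SD above the low-dose agonist control mean, in both duplicate plates and the primary screen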); details: Fluo-4 calcium flux, at 10 µM, compound added before EC20 DAMGO stimulus; stronger effect = higher value
# Short transient receptor potential channel 6 (Mus musculus), sequence (Q61143 whole entry, looked up): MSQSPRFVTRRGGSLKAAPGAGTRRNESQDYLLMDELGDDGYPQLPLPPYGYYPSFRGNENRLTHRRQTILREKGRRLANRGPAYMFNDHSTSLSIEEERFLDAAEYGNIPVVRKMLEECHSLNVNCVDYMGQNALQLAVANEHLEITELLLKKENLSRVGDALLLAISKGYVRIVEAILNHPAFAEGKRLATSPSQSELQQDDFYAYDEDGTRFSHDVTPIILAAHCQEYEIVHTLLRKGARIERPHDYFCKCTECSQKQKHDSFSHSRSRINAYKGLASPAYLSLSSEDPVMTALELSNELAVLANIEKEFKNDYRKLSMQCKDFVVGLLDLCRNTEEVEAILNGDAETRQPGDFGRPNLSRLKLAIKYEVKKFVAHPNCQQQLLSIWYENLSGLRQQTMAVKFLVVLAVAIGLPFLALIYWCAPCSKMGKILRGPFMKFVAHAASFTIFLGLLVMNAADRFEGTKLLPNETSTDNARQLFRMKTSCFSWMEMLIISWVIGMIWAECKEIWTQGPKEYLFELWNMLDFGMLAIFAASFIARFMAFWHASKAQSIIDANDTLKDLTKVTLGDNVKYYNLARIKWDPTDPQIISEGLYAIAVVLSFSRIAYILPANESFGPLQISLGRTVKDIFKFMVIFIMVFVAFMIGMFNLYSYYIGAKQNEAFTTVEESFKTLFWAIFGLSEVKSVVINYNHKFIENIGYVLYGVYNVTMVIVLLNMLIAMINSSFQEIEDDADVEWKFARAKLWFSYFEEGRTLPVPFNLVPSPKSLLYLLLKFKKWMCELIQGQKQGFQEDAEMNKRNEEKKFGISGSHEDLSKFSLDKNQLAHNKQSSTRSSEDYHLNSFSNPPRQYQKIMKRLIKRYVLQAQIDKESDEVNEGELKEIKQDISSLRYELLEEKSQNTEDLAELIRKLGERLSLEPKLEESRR
# Short transient receptor potential channel 4 (Mus musculus), sequence (Q9QUQ5 whole entry, looked up): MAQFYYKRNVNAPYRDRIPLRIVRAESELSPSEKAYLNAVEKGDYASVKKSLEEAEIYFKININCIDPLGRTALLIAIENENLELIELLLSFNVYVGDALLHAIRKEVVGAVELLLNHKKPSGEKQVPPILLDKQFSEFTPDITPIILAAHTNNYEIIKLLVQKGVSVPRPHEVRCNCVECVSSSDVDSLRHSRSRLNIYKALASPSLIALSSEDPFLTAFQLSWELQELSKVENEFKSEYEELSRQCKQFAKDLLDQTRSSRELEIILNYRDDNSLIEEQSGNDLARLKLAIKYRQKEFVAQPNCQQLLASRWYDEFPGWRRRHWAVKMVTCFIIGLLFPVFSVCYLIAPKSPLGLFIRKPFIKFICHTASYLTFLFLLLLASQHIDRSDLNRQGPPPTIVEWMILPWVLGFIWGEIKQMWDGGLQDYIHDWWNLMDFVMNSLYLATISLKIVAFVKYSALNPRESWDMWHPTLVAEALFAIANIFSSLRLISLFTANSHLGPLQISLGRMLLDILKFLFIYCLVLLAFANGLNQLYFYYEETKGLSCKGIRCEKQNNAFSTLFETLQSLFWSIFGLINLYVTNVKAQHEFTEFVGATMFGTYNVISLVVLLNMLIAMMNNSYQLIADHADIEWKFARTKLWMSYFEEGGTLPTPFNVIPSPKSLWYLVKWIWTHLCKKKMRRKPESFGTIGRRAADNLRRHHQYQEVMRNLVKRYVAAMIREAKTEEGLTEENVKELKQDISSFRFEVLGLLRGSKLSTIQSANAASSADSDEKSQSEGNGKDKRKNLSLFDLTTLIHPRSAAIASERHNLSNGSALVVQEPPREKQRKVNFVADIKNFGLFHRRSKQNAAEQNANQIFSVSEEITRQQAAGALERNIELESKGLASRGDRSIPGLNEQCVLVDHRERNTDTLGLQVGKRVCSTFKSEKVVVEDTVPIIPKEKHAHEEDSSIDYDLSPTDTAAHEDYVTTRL
structure (smiles),measurement,setting,value
COc1ccc(OC)c(Nc2c3c(nc4ccccc24)CCC3)c1,outcome,[1],inactive
same,outcome,[2],inactive
same,outcome,[3],inactive
same,outcome,[4],inactive
same,inhibition,[5],67% (active)
same,outcome,[6],inactive
same,outcome,[7],inactive
same,outcome,[8],inactive
same,outcome,[9],inactive
same,outcome,[10],inactive
same,outcome,[11],inactive
same,outcome,[12],inactive
same,outcome,[13],inactive
same,inhibition,[14],30.5% (active)
same,outcome,[15],inactive
same,outcome,[16],inactive
same,outcome,[17],inactive
CC1CC(C)CN(CCCNC(=O)c2ccc(N3CCCC3=O)cc2)C1 (centres undefined),outcome,[1],inactive
same,outcome,[2],inactive
same,outcome,[3],inactive
same,outcome,[4],inactive
same,outcome,[5],inactive
same,outcome,[6],inactive
same,outcome,[7],inactive
same,outcome,[8],inactive
same,outcome,[9],inactive
same,outcome,[10],inactive
same,outcome,[11],inactive
same,outcome,[12],inactive
same,outcome,[13],inactive
same,outcome,[14],inactive
same,potentiation,[15],27.3% (active)
same,outcome,[16],inactive
same,outcome,[17],inactive
CC(C)(C)c1ccc(-c2nnc3sc(-c4ccccn4)nn23)cc1,outcome,[1],inactive
same,outcome,[2],inactive
same,outcome,[3],inactive
same,potentiation,[4],68% (active)
same,outcome,[5],inactive
same,outcome,[6],inactive
same,outcome,[7],inactive
same,outcome,[8],inactive
same,outcome,[9],inactive
same,outcome,[10],inactive
same,outcome,[11],inactive
same,outcome,[12],inactive
same,outcome,[13],inactive
same,outcome,[14],inactive
same,outcome,[15],inactive
same,outcome,[16],inactive
same,outcome,[17],inactive
CCCN1CCN(C(=S)NCc2ccc(Cl)cc2)CC1,outcome,[1],inactive
same,outcome,[2],inactive
same,outcome,[3],inactive
same,potentiation,[4],8% (active)
same,outcome,[5],inactive
same,outcome,[6],inactive
same,outcome,[7],inactive
same,outcome,[8],inactive
same,outcome,[9],inactive
same,outcome,[10],inactive
same,outcome,[11],inactive
same,outcome,[12],inactive
same,outcome,[13],inactive
same,outcome,[14],inactive
same,potentiation,[15],19.3% (active)
same,outcome,[16],inactive
same,outcome,[17],inactive
CC(=O)c1cccc(Nc2cc(C)nc3c(C)cc(C)cc23)c1,outcome,[1],inactive
same,outcome,[2],inactive
same,outcome,[3],inactive
same,outcome,[4],inactive
same,outcome,[5],inactive
same,outcome,[6],inactive
same,outcome,[7],inactive
same,outcome,[8],inactive
same,outcome,[9],inactive
same,inhibition,[10],25.5% (active)
same,outcome,[11],inactive
same,outcome,[12],inactive
same,outcome,[13],inactive
same,outcome,[14],inactive
same,outcome,[15],inactive
same,outcome,[16],inactive
same,outcome,[17],inactive
CC1CCCN(C2=C(NS(=O)(=O)c3ccc(Br)cc3)C(=O)c3ccccc3C2=O)C1 (centres undefined),outcome,[1],inactive
same,outcome,[2],inactive
same,outcome,[3],inactive
same,outcome,[4],inactive
same,outcome,[5],inactive
same,outcome,[6],inactive
same,outcome,[7],inactive
same,outcome,[8],inactive
same,outcome,[9],inactive
same,outcome,[10],inactive
same,outcome,[11],inactive
same,outcome,[12],inactive
same,outcome,[13],inactive
same,outcome,[14],inactive
same,outcome,[15],inactive
same,outcome,[16],inactive
same,outcome,[17],inactive
O=C(CSc1nnc(-c2ccccc2)o1)c1ccc2c(c1)OCCO2,outcome,[1],inactive
same,outcome,[2],inactive
same,outcome,[3],inactive
same,outcome,[4],inactive
same,outcome,[5],inactive
same,outcome,[6],inactive
same,outcome,[7],inactive
same,outcome,[8],inactive
same,outcome,[9],inactive
same,outcome,[10],inactive
same,outcome,[11],inactive
same,outcome,[12],inactive
same,outcome,[13],inactive
same,outcome,[14],inactive
same,outcome,[15],inactive
same,outcome,[16],inactive
same,outcome,[17],inactive
